# Results reported in PubChem BioAssay (Tox21).
# Results filed as inconclusive are left out. A number with no mark means an inactive call. Calls of active or inactive are those of the source. Calls come from the whole dose curve; as a rule, active = well fitted cell-killing curve with a large enough effect in the repeat runs; inconclusive = weak or mixed curves, or effect the other way; inactive = no such curve, though single readings can be large or run the other way.
# Assay: qHTS assay to identify small molecule antagonists of the glucocorticoid receptor (GR) signaling pathway - cell viability counter screen (AID 720693); note: nearly all actives have a fitted effect of over 55% in size
# Details: GR-bla HeLa viability, CellTiter-Glo luminescence, 18 h, with 5 nM dexamethasone present; series mostly up to 58.5 µM; viability change, negative = cytotoxic: at the top concentration
# Excerpt: National Center for Advancing Translational Sciences [NCATS]
# NIH Chemical Genomics Center [NCGC]
# U.S. Environmental Protection Agency [EPA]
# National Institutes of Environmental Health Sciences [NIEHS]
# National Toxicology Program [NTP]
# U.S. Food and Drug Administration [FDA]
# The Glucocorticoid receptor (GR) is one of the members of the nuclear receptor family of ligand-dependent transcription factors. GR plays a critical role in carbohydrate, protein and lipid metabolisms and programmed cell death. CellSensor GR-bla HeLa cell line (Invitrogen) contains a beta-lactamase reporter gene under the control of the glucocorticoid response element stably integrated into HeLa cells, a cervical cancer cell line that expresses glucocorticoid receptor. The activation of the reporter gene under culture conditions can be detected by fluorescence intensity. This cell line has been used to screen the Tox21 10K compound library and to identify the compounds that inhibit the GR signaling. The cytotoxicity of the Tox21 compound library against the GR-bla HeLa cell line was tested in parallel by measuring the cell viability using CellTiter-Glo assay in the same wells.
# Tox21 Assay Protocol Summary:
# The GR-bla HeLa cells were dispensed at 1500 cells/5 ul/well in 1536-well black wall/clear bottom plates using a Multidrop Combi (ThermoFisher Scientific, Waltham, MA) dispenser. After the assay plates were incubated at a 37 C/5% CO2 incubator for 4 hours, 23 nL of compounds dissolved in DMSO, positive controls or DMSO only was transferred to the assay plate by a pintool station (Kalypsys, San Diego, CA), followed by addition of 1 uL of dexamethasone (5 nM, final concentration in the well). The plates were incubated at 37 C for 18 hours. After 1 uL of LiveBLAzerTM B/G FRET substrate was added using a Flying Reagent Dispenser (Aurora Discovery, San Diego, CA), the plates were incubated at room temperature (RT) for 2 hours, and fluorescence intensity was measured by an Envision plate reader (PerkinElmer, Shelton, CT). After measurement of bla assay, 3 ul CellTiter-Glo (Promega, Madison, WI) was added to measure the cytotoxicity and the plates were then incubated at RT for 30 min. The luminescence was measured using a ViewLux (Perkin Elmer) plate reader.
# % is set by controls: 0 for no effect and ±100 for the full control effect.
Compound,"viability change, negative = cytotoxic",outcome
N#Cc1ccc(C(=O)O)cc1,-7.44%,
CN(CCOc1ccc(NS(C)(=O)=O)cc1)CCc1ccc(NS(C)(=O)=O)cc1,-13.2%,
O=C(OCC(COC(=O)c1cccnc1)(COC(=O)c1cccnc1)COC(=O)c1cccnc1)c1cccnc1,-7.36%,
C[Si](C)(C)C,0.125%,
O=S(=O)(O)CCN1CCN(CCO)CC1,-1.02%,
C=COCCOCCOCCOC=C,19.7%,
Nc1cccc(O)c1,-14.7% [at 78.9 µM],
O=C(O)c1cc(Br)c(O)c(Br)c1,10.5%,
CC(=O)OC(C)OC(=O)C(C)c1ccc(-c2ccccc2)c(F)c1 (stereo not given),,inactive
N[C@@H](COP(=O)(O)O)C(=O)O,1.12%,
COC(=O)[C@@H]1[C@H]2C[C@H]3c4[nH]c5ccccc5c4CCN3C[C@@H]2CC[C@@H]1O,-7.28%,
O=C1O[C@@H]2[C@@H](O)[C@H](O)O[C@@H]2[C@H]1O,,inactive
CC(=O)NCc1c(I)c(NC(C)=O)c(I)c(C(=O)O)c1I,-5.09%,
O=C(Nc1ccc(Cl)c(Cl)c1)C1CC1,-1.45%,
C#CC(C)N(C)C(=O)Nc1ccc(Cl)cc1 (stereo not given),-2.5%,
Nc1ccc([N+](=O)[O-])c(N)c1,0.725%,
CN1CCN(CC(=O)N2c3ccccc3C(=O)Nc3cccnc32)CC1,0.182%,
CCCOC(OCCC)OCCC,-2.49%,
CC(C)(C)c1cc(CCC(=O)NN)cc(C(C)(C)C)c1O,-0.178%,
CCNC(=O)C1CC(C)CCC1C(C)C (stereo not given),7.88%,

Compound,"viability change, negative = cytotoxic",outcome
COCCOCCOCCOCCO,-11.6%,
BrCc1cccc(Oc2ccccc2)c1,-3.56%,
CC1COc2ccccc2N1 (stereo not given),5.97%,
CN(C)CCOCCO,-2.33%,
O=C(NCC(O)CO)c1c(I)c(C(=O)NCC(O)CO)c(I)c(N(CCO)C(=O)CO)c1I (stereo not given),1.73% [at 27 µM],
CN=C(NC#N)Nc1ccc(C2=NNC(=O)CC2C)cc1 (stereo not given),17.6%,
CCOC(=O)CC(=O)c1ccccc1,-0.0025%,
CCCCCCCC/C=C\CCCCCCCC(=O)OCCCC,-7.93% [at 27 µM],
O=C(/N=N/C(=O)OCc1ccccc1)OCc1ccccc1,9.89%,
COc1ccc2c(c1)C(=O)N(CCc1ccc(S(=O)(=O)NC(=O)NC3CCCCC3)cc1)C(=O)C2(C)C,0.485% [at 27 µM],
NCCN1CCOCC1,-3%,
CC(=O)c1sc(C)nc1C,-7.26%,
CCCCCCOc1ccccc1C(N)=O,16.8%,
CCCCCCCCC(=O)Cl,-9.62% [at 78.9 µM],
C=C(C)C1CCC(C)(O)CC1 (stereo not given),12.8%,
C=CC(OCC)OCC,-1.35%,
O=Cc1ccc(Cl)c(Cl)c1,0.253% [at 78.9 µM],
CC1(CO)CN(c2ccccc2)NC1=O (stereo not given),-1.25%,
O=C1c2ccccc2C(=O)N1CCl,-0.717%,
CC(N)C(=O)OC(C)(C)Cc1ccc(Cl)cc1 (stereo not given),0.468%,
